Whole data set: some 110,000 compounds, median “z-score” near -0.1, cut for the highest 2% near 2. The entries come from a sample that favours the highest values as a whole. Calls of active or inactive are those of the source.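 The calls were made as follows: active = z-score in the third read window above 3 or below -3; inactive = the rest.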
Biological target: Metabotropic glutamate receptor 8 (Rattus norvegicus) (UniProt P70579)
Experiment: mGluR8 Gi/Go-coupled signaling modulation – cell-based, rat, thallium flux, HTS, primary screen (AID 488969)
Conditions: HEK293 rat mGluR8, GIRK (G protein-gated inwardly rectifying potassium channel) thallium flux, FluoZin2; at 10 µM; stronger effect = higher value; submaximal glutamate (EC20) added with thallium

Metabotropic glutamate receptor 8 (Rattus norvegicus), sequence (P70579 whole entry, looked up): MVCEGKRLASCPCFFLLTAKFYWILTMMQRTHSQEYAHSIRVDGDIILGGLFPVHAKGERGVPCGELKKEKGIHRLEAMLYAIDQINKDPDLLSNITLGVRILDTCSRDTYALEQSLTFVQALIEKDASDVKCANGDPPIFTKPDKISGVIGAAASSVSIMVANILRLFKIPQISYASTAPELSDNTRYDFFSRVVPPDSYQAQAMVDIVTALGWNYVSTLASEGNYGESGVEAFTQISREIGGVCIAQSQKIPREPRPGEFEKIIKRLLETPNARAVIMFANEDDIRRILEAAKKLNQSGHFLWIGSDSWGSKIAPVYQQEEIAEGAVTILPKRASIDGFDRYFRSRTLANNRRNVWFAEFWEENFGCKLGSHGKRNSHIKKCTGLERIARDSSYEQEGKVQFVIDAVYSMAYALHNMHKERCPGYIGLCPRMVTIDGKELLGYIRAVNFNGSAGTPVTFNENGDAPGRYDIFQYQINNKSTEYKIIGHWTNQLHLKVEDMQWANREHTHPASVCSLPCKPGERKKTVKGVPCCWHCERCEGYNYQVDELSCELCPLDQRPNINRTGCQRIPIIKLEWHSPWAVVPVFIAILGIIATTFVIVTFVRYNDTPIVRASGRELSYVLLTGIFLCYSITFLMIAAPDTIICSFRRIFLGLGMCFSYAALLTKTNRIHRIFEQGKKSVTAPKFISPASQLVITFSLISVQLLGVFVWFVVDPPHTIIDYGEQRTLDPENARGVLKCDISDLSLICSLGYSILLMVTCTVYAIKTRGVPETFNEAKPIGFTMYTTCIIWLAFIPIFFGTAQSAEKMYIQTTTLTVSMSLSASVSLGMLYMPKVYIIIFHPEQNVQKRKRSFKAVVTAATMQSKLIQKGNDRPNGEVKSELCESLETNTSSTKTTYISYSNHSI

SMILES | z-score
CCCCN(CCCC)S(=O)(=O)c1ccc(NC(=O)c2ccc([N+](=O)[O-])cc2Cl)cc1 | 3.01 (active)
COc1ccc(C(=O)NCC(=O)NCC2COc3ccccc3O2)cc1 (stereo not given) | 1
CCOc1ccc(CCNC(=O)CN2CCN(Cc3ccccc3F)C2=O)cc1OCC | 0.219
Cc1ccc(SCc2nc3ccccc3[nH]2)cc1 | -0.0609
COc1cc(-c2nnc(-c3cc(OC)c(OC)c(OC)c3)o2)cc(OC)c1OC | -1.02
CC(=O)N1CCN(S(=O)(=O)c2ccc(S(=O)(=O)NCC(C)C)cc2)CC1 | -0.0339
CCCCOc1ccc(-c2cc(C(=O)NNC(=S)NCC)c3ccccc3n2)cc1 | -0.155
O=C(c1ccc(Cl)c([N+](=O)[O-])c1)N(Cc1ccccc1)C1CCS(=O)(=O)C1 (stereo not given) | 2
CCN(c1ccccc1)S(=O)(=O)c1cc(C(=O)Nc2ccc(F)c(F)c2)ccc1F | -0.178
COc1ccccc1NC(=O)c1ccc(S(=O)(=O)N2CCOCC2)cc1 | 0.986
CCOc1ccc(NC(=O)CCCN2C(=S)NC(C)(C)CC2C)cc1 (stereo not given) | -0.466
COc1ccc(OC)c(NC(=O)C2CC(=O)n3ncnc3N2)c1 (stereo not given) | -0.244
Cn1cc(-c2nnnn2-c2ccc(Cl)cc2)c(C(F)(F)F)n1 | 0.131
O=C1OCCC1Sc1nc2ccccc2n1Cc1ccccc1 (stereo not given) | -1.37
Cc1cc(C)n(-c2nncn2NC(=O)c2ccc(Cl)cc2O)n1 | 2.24
Cc1ccccc1-c1nc(CN2CCC(C(=O)NCCC3=CCCCC3)CC2)c(C)o1 | 1.63
CCCOc1ccc(C2=NNC(c3cccs3)=Nc3ccc(OC)cc32)cc1 | -0.471
Cn1cc(CN2CCc3ccccc3C2)c2ccccc21 | 0.58
O=C(NNC(=O)c1cnccn1)c1cccc([N+](=O)[O-])c1 | -0.417
CCOc1ccc(NC(=O)CC2C(=O)N(C)C(=S)N2CCCc2ccccc2)cc1 (stereo not given) | 0.36
Cn1c(SCC(=O)N2c3ccccc3CCc3ccccc32)nnc1-c1ccc(O)cc1 | 5.88 (active)
CNc1ccc(Br)cc(C(=O)/C=C/c2ccc3c(c2)OCO3)c1=O | 0.111
Cc1ccc(S(=O)(=O)CC(=O)Nc2ccc(S(=O)(=O)Nc3onc(C)c3C)cc2)cc1 | 2.41
O=c1c2ccccc2[nH]c(=S)n1CCC1=CCCCC1 | 0.577
CCCCn1c(O)c(N=NC(=O)Cn2c(C(F)(F)F)nc3ccccc32)c2ccccc21 | 0.194
CCOc1cc(C)cc2oc(=O)cc(-c3ccccc3)c12 | 0.0205
COC(=O)CSc1nc2ncccc2[nH]1 | 2.69
CCc1ccc2c(c1)C1(NN=C(c3ccccc3)S1)C(=O)N2 (stereo not given) | 0.104
CCC(c1nnnn1CCOC)N(Cc1cc2c(C)cc(C)cc2[nH]c1=O)CC1CCCO1 (stereo not given) | -0.203
CNC(=S)NNC(=O)COc1ccccc1C | -0.0807

Source: PubChem BioAssay AID488969 (Vanderbilt High Throughput Screening Facility, 2010)
